In publication PMC7862700, “An all-to-all approach to the identification of sequence-specific readers for epigenetic DNA modifications on cytosine” one finds binding signal data, which are given here for one sequence.

Holding throughout (assay): DAPPL (digital affinity profiling via proximity ligation, sequencing); 10 mM Tris-HCl pH 7.5, 50 mM NaCl, 1 mM DTT, 4% glycerol, room temperature, 30 min; GST-TFs on glutathione beads, 16-mer random dsDNA library, 0.1% formaldehyde crosslink after washing; high values mean tight binding
In one assay the target is T1, FEV (Homo sapiens, UniProt Q99581 1-238).
T1 sequence: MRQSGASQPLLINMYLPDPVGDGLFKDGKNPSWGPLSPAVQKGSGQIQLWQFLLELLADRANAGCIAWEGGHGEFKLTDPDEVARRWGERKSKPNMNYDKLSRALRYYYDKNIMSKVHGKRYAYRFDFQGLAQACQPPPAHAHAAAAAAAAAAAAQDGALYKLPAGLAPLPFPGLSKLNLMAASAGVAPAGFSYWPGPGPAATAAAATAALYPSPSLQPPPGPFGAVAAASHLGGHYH
The note with it: protein: recombinant; tags: N-terminal GST; dsDNA, one strand shown. In outline: (§1)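 A tag-only sample was pooled with DNA-barcoded human transcription factors that had been expressed in yeast as GST fusions and captured on glutathione beads. The pools were incubated for 30 min at room temperature with 200 nmole of a random double-stranded 16-mer DNA library in Tris/NaCl/DTT/glycerol buffer, then washed, crosslinked with 0.1% formaldehyde, proximity-ligated (BsaI/T4 ligase, 1 h, 37 °C), PCR-amplified and sequenced on an Illumina NextSeq500. Binding signal is each hexamer's read frequency for a factor divided by its frequency for the tag-only sample.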

The target of another assay is ETV5 (Homo sapiens, UniProt P41161 1-510). The note with it: protein: recombinant; tags: N-terminal GST; dsDNA, one strand shown. In outline:
as §1

For a further assay, the target named is HSF1 (Homo sapiens, UniProt Q00613 1-529). The note with it: protein: recombinant; tags: N-terminal GST; chain copies: 3; dsDNA, one strand shown. In outline: as §1
Chain of HSF1 (Q00613 whole entry): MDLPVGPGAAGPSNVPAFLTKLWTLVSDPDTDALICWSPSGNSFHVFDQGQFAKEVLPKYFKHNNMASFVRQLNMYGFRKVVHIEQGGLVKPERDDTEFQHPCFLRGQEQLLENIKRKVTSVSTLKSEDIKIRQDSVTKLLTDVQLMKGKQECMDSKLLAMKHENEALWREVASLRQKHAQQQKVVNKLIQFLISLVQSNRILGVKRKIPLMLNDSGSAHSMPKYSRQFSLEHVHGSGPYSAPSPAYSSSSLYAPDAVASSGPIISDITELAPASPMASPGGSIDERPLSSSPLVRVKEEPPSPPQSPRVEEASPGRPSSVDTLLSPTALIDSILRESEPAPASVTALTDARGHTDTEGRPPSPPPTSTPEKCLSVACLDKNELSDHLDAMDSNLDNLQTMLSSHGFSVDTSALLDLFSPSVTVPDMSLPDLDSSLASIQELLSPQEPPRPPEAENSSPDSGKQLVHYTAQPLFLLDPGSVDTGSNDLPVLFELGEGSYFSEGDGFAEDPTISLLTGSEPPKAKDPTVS
A further assay has as its target T2, SPIC (Homo sapiens, UniProt Q8N5J4 1-248).
T2 sequence: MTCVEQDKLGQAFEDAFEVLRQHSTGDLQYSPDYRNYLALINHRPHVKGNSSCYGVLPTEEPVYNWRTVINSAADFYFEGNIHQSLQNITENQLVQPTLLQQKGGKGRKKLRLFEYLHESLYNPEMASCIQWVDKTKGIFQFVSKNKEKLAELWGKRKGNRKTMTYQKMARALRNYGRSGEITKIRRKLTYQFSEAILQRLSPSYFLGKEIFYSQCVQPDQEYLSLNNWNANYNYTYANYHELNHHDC
The following applies: protein: recombinant; tags: N-terminal GST; dsDNA, one strand shown. The method, boiled down:
as §1

Another assay deals with ELF4 (Homo sapiens, UniProt Q99607 1-663). The note with it: protein: recombinant; tags: N-terminal GST; dsDNA, one strand shown. The method, boiled down: as §1
Chain of ELF4 (Q99607 whole entry): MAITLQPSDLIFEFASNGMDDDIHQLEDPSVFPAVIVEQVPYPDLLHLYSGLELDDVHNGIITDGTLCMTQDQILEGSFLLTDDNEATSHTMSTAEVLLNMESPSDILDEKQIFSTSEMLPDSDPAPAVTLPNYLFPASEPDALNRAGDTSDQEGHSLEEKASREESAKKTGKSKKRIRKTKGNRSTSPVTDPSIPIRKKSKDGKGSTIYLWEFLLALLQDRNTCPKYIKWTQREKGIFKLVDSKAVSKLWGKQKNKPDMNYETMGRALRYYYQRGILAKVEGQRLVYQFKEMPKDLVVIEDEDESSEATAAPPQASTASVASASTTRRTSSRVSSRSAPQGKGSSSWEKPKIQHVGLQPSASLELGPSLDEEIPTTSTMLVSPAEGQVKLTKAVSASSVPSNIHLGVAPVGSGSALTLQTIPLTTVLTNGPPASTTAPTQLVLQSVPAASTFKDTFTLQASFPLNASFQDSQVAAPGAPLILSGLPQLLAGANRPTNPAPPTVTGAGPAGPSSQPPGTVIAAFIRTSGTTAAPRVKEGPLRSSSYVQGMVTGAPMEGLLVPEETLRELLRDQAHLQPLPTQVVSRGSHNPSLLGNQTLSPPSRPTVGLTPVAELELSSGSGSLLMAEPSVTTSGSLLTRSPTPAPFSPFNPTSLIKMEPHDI
Another assay concerns the target T3, ELK4 (Homo sapiens, UniProt P28324-2 1-405).
T3 sequence: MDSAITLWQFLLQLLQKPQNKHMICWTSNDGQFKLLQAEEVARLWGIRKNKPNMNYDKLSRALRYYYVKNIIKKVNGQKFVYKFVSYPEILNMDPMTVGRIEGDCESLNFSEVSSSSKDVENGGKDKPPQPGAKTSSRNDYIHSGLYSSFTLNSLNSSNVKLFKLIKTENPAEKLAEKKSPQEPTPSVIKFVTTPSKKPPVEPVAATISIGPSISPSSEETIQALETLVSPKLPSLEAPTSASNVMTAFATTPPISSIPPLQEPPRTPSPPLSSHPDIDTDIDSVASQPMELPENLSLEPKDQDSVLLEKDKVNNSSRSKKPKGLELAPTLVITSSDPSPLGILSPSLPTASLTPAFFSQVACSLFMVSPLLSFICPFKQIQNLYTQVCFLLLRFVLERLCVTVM
The following applies: protein: recombinant; tags: N-terminal GST; dsDNA, one strand shown. The method, boiled down:
as §1

Another assay has as its target T4, ETV2 (Homo sapiens, UniProt O00321 1-342).
T4 sequence: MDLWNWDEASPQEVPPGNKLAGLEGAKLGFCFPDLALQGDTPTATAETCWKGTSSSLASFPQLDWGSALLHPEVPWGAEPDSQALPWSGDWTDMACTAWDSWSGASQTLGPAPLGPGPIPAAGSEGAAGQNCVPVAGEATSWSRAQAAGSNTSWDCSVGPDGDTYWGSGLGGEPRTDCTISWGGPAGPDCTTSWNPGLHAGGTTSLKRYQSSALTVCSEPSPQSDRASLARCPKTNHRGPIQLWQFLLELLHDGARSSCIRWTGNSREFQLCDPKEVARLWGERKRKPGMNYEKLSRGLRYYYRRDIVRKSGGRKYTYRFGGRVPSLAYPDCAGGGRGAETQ
The following applies: protein: recombinant; tags: N-terminal GST; dsDNA, one strand shown. The method, boiled down: as §1

The target of the next assay is T5, ELF3 (Homo sapiens, UniProt P78545 1-371).
T5 sequence: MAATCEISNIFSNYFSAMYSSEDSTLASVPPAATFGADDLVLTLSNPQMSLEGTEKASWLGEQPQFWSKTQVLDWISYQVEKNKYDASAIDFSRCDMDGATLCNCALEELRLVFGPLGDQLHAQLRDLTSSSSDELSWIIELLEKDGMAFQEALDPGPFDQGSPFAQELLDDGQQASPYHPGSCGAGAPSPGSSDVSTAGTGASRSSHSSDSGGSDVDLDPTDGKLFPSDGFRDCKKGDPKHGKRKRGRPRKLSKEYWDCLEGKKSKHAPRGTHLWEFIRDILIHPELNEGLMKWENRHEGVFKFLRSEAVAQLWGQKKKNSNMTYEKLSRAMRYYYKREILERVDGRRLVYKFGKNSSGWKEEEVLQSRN
The following applies: protein: recombinant; tags: N-terminal GST; dsDNA, one strand shown. The method, boiled down: as §1

A further assay addresses CRX (Homo sapiens, UniProt O43186 1-299). The note with it: protein: recombinant; tags: N-terminal GST; dsDNA, one strand shown. The method, boiled down: as §1
Another assay concerns the target ETV1 (Homo sapiens, UniProt P50549 1-477). The note with it: protein: recombinant; tags: N-terminal GST; dsDNA, one strand shown. The method, boiled down:
as §1

The next assay has as its target T6, ERF (Homo sapiens, UniProt P50548 1-548).
T6 sequence: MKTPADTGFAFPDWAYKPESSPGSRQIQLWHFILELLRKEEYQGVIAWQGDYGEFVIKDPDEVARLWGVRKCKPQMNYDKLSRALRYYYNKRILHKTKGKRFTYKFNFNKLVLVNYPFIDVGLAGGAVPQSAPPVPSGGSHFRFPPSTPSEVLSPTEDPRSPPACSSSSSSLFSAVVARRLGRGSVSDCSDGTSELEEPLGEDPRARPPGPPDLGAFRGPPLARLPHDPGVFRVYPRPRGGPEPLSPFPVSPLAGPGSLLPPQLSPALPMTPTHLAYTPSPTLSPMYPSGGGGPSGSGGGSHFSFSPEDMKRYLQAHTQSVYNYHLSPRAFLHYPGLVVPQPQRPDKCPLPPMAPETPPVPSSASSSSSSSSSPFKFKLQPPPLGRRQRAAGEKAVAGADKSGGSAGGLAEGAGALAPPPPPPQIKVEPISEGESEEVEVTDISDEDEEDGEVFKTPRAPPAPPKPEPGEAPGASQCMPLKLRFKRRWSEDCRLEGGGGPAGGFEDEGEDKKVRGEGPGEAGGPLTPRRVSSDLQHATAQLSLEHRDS
The following applies: protein: recombinant; tags: N-terminal GST; dsDNA, one strand shown. In outline:
as §1

The target in a further assay is T7, ETV3L (Homo sapiens, UniProt Q6ZN32 1-361).
T7 sequence: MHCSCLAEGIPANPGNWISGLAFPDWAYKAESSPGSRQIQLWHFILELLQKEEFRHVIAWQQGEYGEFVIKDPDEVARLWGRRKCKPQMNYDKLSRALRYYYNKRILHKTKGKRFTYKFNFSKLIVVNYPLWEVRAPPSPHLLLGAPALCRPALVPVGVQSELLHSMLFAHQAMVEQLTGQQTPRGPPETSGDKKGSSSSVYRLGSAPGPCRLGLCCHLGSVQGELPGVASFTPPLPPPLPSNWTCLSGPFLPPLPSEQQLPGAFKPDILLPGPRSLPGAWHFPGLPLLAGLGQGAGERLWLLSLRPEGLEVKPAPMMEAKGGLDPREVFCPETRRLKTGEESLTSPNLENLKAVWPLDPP
The following applies: protein: recombinant; tags: N-terminal GST; dsDNA, one strand shown. The method, boiled down: as §1

For another assay, the target named is T8, ETS2 (Homo sapiens, UniProt P15036 1-469).
T8 sequence: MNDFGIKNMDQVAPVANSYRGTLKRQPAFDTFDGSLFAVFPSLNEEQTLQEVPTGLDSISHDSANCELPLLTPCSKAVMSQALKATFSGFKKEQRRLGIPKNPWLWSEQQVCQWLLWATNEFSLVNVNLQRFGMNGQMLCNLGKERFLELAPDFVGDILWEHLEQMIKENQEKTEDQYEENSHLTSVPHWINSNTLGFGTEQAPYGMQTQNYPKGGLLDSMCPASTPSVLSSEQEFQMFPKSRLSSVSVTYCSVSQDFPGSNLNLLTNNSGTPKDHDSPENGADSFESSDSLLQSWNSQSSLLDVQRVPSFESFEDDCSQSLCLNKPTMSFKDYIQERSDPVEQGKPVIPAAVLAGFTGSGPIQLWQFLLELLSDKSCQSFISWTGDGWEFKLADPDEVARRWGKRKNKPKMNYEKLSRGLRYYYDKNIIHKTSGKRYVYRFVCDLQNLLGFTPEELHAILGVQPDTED
The following applies: protein: recombinant; tags: N-terminal GST; dsDNA, one strand shown. In outline:
as §1

In another assay the target is T9, SPDEF (Homo sapiens, UniProt O95238 1-335).
T9 sequence: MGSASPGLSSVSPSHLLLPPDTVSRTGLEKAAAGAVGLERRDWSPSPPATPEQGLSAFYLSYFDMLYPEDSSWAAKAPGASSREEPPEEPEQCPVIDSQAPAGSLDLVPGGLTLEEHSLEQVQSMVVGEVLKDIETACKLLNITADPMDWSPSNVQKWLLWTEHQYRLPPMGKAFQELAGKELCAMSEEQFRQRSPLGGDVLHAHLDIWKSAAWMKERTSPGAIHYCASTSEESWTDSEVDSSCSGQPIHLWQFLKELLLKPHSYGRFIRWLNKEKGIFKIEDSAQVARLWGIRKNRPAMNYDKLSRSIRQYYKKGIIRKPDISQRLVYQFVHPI
The following applies: protein: recombinant; tags: N-terminal GST; dsDNA, one strand shown. The method, boiled down:
as §1

A further assay concerns the target T10, ETV7 (Homo sapiens, UniProt Q9Y603 1-341).
T10 sequence: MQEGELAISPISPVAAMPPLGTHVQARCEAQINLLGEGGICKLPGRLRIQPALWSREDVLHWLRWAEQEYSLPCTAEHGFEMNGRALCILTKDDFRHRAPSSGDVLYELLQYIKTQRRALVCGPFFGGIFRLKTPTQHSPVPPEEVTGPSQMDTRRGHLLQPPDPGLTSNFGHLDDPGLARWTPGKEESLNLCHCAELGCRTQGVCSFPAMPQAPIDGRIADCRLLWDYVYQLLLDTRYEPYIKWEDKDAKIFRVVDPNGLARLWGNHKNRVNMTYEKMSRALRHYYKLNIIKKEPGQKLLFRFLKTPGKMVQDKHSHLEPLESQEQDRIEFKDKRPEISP
The note with it: protein: recombinant; tags: N-terminal GST; dsDNA, one strand shown. In outline: as §1

The next assay addresses T11, ELF5 (Homo sapiens, UniProt Q9UKW6-2 1-255).
T11 sequence: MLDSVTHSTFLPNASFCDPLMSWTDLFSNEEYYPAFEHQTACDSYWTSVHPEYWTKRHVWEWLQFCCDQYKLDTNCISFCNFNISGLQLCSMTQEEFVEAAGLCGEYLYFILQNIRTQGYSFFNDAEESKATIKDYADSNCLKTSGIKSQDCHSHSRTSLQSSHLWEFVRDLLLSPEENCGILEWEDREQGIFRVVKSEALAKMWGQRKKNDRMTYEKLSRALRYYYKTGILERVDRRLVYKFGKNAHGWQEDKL
The following applies: protein: recombinant; tags: N-terminal GST; dsDNA, one strand shown. In outline: as §1

The target in another assay is T12, ETV3 (Homo sapiens, UniProt P41162-2 1-143).
T12 sequence: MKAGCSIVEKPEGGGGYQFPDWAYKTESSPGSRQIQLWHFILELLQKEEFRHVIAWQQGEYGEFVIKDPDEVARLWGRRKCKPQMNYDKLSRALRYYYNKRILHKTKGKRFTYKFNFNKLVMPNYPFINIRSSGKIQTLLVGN
The following applies: protein: recombinant; tags: N-terminal GST; dsDNA, one strand shown. In outline: as §1

For a further assay, the target named is ETV6 (Homo sapiens, UniProt P41212 1-452). The following applies: protein: recombinant; tags: N-terminal GST; dsDNA, one strand shown. In outline: as §1
Chain of ETV6 (P41212 whole entry): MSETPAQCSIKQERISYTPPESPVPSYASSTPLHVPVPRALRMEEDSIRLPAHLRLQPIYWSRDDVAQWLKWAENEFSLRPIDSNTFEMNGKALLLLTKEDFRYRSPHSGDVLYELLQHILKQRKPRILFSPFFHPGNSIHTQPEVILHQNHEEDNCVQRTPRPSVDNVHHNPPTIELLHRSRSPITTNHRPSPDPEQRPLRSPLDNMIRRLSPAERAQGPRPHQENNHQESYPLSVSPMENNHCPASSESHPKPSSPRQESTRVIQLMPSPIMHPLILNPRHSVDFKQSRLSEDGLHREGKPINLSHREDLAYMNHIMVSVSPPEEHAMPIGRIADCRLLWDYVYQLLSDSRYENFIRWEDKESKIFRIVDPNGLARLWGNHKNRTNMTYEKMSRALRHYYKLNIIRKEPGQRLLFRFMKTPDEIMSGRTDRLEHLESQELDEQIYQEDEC

Chain of ETV1 (P50549 whole entry): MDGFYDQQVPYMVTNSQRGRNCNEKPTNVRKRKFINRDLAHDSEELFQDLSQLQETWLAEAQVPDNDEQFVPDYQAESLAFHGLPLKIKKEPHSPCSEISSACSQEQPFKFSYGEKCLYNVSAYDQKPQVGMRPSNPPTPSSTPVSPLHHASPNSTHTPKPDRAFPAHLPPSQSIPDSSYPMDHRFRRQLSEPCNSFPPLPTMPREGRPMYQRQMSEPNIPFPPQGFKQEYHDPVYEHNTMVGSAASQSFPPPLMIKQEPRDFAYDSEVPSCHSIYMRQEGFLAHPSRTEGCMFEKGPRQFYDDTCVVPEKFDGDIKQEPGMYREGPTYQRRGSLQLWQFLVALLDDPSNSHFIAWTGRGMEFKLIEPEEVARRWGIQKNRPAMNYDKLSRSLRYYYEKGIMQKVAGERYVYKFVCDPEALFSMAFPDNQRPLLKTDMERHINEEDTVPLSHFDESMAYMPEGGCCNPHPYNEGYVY
Chain of ETV5 (P41161 whole entry): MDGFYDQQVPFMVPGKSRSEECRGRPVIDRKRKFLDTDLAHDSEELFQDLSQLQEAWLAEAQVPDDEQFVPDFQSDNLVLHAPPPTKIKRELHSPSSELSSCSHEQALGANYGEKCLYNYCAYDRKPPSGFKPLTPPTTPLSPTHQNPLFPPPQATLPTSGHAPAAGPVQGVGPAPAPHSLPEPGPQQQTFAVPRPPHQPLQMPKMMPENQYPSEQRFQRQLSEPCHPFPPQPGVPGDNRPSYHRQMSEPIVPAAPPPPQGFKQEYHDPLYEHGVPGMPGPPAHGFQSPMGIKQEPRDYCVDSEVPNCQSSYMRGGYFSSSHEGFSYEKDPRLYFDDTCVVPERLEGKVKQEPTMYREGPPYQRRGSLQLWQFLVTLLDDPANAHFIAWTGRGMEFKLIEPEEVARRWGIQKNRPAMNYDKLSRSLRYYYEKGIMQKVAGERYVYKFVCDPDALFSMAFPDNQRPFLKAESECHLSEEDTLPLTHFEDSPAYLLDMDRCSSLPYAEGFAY
Chain of CRX (O43186 whole entry): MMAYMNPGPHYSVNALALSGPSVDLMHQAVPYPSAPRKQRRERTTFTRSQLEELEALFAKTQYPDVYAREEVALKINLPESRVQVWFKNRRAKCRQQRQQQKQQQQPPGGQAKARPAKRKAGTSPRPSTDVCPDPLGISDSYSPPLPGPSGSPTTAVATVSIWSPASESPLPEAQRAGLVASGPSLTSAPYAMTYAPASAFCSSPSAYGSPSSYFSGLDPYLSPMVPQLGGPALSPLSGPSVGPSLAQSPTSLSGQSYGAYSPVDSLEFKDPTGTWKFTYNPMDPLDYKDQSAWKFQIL

For TTAATA, the binding signal was 1.19 fold enrichment (6-mer frequency, TF over GST control) with FEV; 1.15 fold enrichment (6-mer frequency, TF over GST control) with ETV5; 2.09 fold enrichment (6-mer frequency, TF over GST control) with HSF1; 1.11 fold enrichment (6-mer frequency, TF over GST control) with SPIC; 1.23 fold enrichment (6-mer frequency, TF over GST control) with ELF4; 1.08 fold enrichment (6-mer frequency, TF over GST control) with ELK4. Also, the binding signal was 1.25 fold enrichment (6-mer frequency, TF over GST control) with ETV2; 1.06 fold enrichment (6-mer frequency, TF over GST control) with ELF3; 3.19 fold enrichment (6-mer frequency, TF over GST control) with CRX; 1.09 fold enrichment (6-mer frequency, TF over GST control) in the assay with ETV1; 1.24 fold enrichment (6-mer frequency, TF over GST control) with ERF; 1.28 fold enrichment (6-mer frequency, TF over GST control) in the assay with ETV3L. Besides, the binding signal was 1.21 fold enrichment (6-mer frequency, TF over GST control) with ETS2; 1.14 fold enrichment (6-mer frequency, TF over GST control) in the assay with SPDEF; 1.23 fold enrichment (6-mer frequency, TF over GST control) with ETV7; 1.12 fold enrichment (6-mer frequency, TF over GST control) with ELF5; 1.09 fold enrichment (6-mer frequency, TF over GST control) with ETV3; 1.15 fold enrichment (6-mer frequency, TF over GST control) with ETV6.
